# Most compounds without a hit are left out; they make up all but 0.25% or so of the library.
# Pin1 inhibitor: blocks the human prolyl isomerase Pin1; 390,000 compounds, 0.009% hits; AID 504891; Pin1 FP peptide displacement, HiFluor488, 10 min; Q13526; Potency, µM (highest dose often 115 µM), for the others: at the top dose activity, negative = inhibition, most hits filed as inhibitors; active = well fitted inhibition curve with a large enough effect in the polarisation, with a control signal flat, not every such curve was filed as active; inconclusive = small, poorly fitted or top-dose-only effect, or effect the other way, or a change in a side signal; inactive = no such curve, though single readings can be large or run the other way; the % refers to the polarisation; note: % is set by controls: 0 for no effect and ±100 for the full control effect
# Target sequence (Q13526 whole entry, looked up): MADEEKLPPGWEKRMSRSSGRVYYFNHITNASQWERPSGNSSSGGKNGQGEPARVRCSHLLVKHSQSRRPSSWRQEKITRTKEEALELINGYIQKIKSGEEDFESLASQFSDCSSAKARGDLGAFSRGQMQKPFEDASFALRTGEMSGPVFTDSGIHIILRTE
# Tb PFK inh-1: inhibitors of T. brucei phosphofructokinase; O15648; T. brucei PFK, ADP-Glo luminescence; Potency, µM (highest dose often 57.5 µM), without a hit: at the highest dose activity, negative = inhibition, usual class: inhibitors; 330,000 compounds, 0.17% hits;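 note: 0% = uninhibited 1x PFK enzyme wells and -100% = no-enzyme wells; nearly all actives have a fitted effect of over 60% in size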
# Target sequence (O15648 whole entry, looked up): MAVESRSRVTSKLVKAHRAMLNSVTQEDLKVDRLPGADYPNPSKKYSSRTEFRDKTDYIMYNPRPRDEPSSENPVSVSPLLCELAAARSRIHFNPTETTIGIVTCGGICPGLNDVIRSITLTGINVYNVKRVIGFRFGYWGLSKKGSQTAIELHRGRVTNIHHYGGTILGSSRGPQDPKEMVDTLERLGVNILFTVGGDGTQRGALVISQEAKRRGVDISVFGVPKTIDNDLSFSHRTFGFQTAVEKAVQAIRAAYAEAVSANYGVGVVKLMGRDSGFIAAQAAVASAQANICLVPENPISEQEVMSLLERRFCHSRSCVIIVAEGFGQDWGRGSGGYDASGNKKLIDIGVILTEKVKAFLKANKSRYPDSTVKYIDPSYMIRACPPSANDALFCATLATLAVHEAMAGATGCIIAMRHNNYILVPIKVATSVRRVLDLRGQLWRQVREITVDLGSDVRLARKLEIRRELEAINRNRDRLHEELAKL
#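 PFK 1.25 nM, F6P 0.5 mM, ATP 0.1 mM, 0.1 M TEA pH 8.0, 5 mM MgCl2, 0.01% Tween20, 0.1% BSA; 45 min RT. ADP-Glo readout. qHTS titration up to 57 uM; curves fitted, compounds curve-classed.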
# Tb PGK inh: blocks T. brucei phosphoglycerate kinase; P07378; Potency, µM (doses to about 57.5 µM), for inactives: at the top dose activity change, negative = inhibition, most hits filed as inhibitors; PGK/GAPDH coupled, Kinase-Glo luminescence, 60 min; 380,000 compounds, 0.043% hits; note: % is set by controls: 0 for no effect and ±100 for the full control effect; nearly all actives have a fitted effect of over 60% in size
#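 Luminescent ATP detection (Kinase-Glo Plus) follows a 60-minute room-temperature incubation, with wells lacking PGK as controls. Buffer: 100 mM TEA (pH 7.6), 5 mM MgCl2, 0.01% Tween-20. Coupling enzyme GAPDH (100 nM final) supplies unstable 1,3-BPG in-well.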
# BCR signal inh: inhibitors of chronic active B-cell receptor signaling; ABC-DLBCL IkBa-CBG/CBR reporter, luminescence ratio, 4 h; 340,000 compounds, 0.05% hits; Potency, µM (titrated, usually from 46.1 µM), without a hit: at the highest dose activity change, negative = inhibition, actives largely listed as inhibitors; active = well fitted inhibition curve with a large enough effect in the signal ratio, with a control signal flat, not every such curve was filed as active; inconclusive = small, poorly fitted or top-dose-only effect, or effect the other way, or a change in a side signal; the % refers to the signal ratio;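 note: plate controls were basal doxycycline-induced cells for no effect and cells given 10 µM MG132 for full effect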
#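 Compounds up to 46 uM were incubated four hours with TMD8 cells whose green CBG68 luciferase is fused to IkappaBalpha; red CBR luminescence normalised the signal, and concentration-effect curves were fitted to fusion, red and ratio data.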
# ERG Ets-DNA blk: inhibitors of human ERG Ets domain-DNA interaction | P11308 | fluorescence polarization, His-ERG Ets domain / labelled DNA | Potency, µM (top dose mostly 76.9 µM), inactives show at the highest dose FP activity, negative = inhibition, hits mostly inhibitors | 370,000 compounds, 0.028% hits | AID 624246; active = well fitted inhibition curve with a large enough effect in the polarisation, with a control signal flat; inconclusive = small, poorly fitted or top-dose-only effect, or effect the other way, or a change in a side signal; inactive = no such curve, though single readings can be large or run the other way; the % refers to the polarisation;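 note: polarization taken with two DNA probes labelled with fluorescein and Texas red; % of control where 0% means no effect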
#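 His-tagged ERG Ets domain (1 uM in the protein solution; 300mM KCl, 50mM Tris-HCl, 1mM EDTA, 1mM DTT, pH 7.5) received compound, then a probe mix of 5 nM fluorescein-DNA and 100nM Texas-615-DNA. Fluorescence polarization was read for both dyes.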
# TbPFK ATP: inhibits T. brucei PFK measured by ATP depletion | shares compounds with Tb PFK inh-1 | AID 504636 | 1,100 compounds, 47% hits | Tb PFK enzyme, ATP depletion, Kinase-Glo Plus luminescence | Potency, µM (highest dose often 57.5 µM), inactives show at the highest dose inhibition; calls by dose curve; note: nearly all actives have a fitted effect of over 60% in size
# Tb PFK inh-2: validation of T. brucei phosphofructokinase inhibitors; shares compounds with Tb PFK inh-1; purified T. brucei PFK, ADP-Glo luminescence, 45 min; Potency, µM (doses to about 57.5 µM), inactives show top-dose activity change, negative = inhibition, hits mostly inhibitors; 1,100 compounds, 41% hits; AID 504637;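 note: plate controls were full PFK enzyme control for no effect and no enzyme control for full effect; nearly all actives have a fitted effect of over 60% in size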
# Active calls of the source: *; i = inactive; ? = inconclusive; · = no result given; [ ] = remark or other dose. Unless noted, calls come from the whole dose curve; as a rule, active = well fitted curve in the direction sought with a large enough effect; inconclusive = small, poorly fitted or top-dose-only effect, or another doubt; inactive = no such curve, though single readings can be large; an effect the other way counts as inactive or inconclusive. Potency is the fitted concentration of half-maximal effect.
SMILES,Pin1 inhibitor,Tb PFK inh-1,Tb PGK inh,BCR signal inh,ERG Ets-DNA blk,TbPFK ATP,Tb PFK inh-2
CCOC(=O)c1[nH]c(C)c(/C(O)=C2\C(=O)C(=O)N(CCCn3ccnc3)C2c2ccncc2)c1C (stereo unspecified),-7%,24µM*,-5%,2%,-10%,12µM*,27µM*
CCCCc1c(C)[nH]c(=S)[nH]c1=O,2%,-6%,-7%,-10%,7%,·,·
O=C1N(Cc2cccnc2)C[C@@H]2C[C@@H](c3ccc(C(F)(F)F)cc3)N3CCC[C@@]123,-3%,-2%,i,0%,-5%,·,·
CCc1c(C)c(C#N)c2nc3ccccc3n2c1-n1nc(C)cc1C,1%,-3%,18%,0%,0%,·,·
O=C(CN1CCOCC1)Nc1ncc(Cc2cccc(Cl)c2)s1,-3%,?,·,-1%,1%,?,?
Cc1ccc(NS(=O)(=O)c2cc(NC(=O)c3ccc4c(c3)NC(=O)CS4)ccc2C)c(C)c1,11%,21µM*,i,?,0%,15µM*,24µM*
O=[N+]([O-])c1c(NCCCO)cc(Sc2nc3ccccc3s2)c2nonc12,?,?,-4%,?,0%,·,·
C[C@@H]1O[C@@H](O[C@@H]2[C@@H](O)[C@H](OCCc3ccc(O)c(O)c3)O[C@H](CO)[C@H]2OC(=O)/C=C/c2ccc(O)c(O)c2)[C@H](O)[C@H](O)[C@H]1O,2%,1.7µM*,0%,0%,0%,4.8µM*,4.8µM*
CC(=O)Nc1ccc(C=NNc2ccc(S(=O)(=O)Nc3ccccc3C(=O)O)cc2[N+](=O)[O-])cc1,·,11%,-9%,5%,101%,·,·
O=S(=O)(Nc1ccccc1)c1cccc2nsnc12,-6%,?,-10%,-2%,-5%,?,?
COc1ccc(-c2nc(N3CCN(S(=O)(=O)c4ccccc4)CC3)c3ccccc3n2)cc1,4%,·,·,·,·,·,·
CCOC(=O)C1=CN(C(=O)OC(C)(C)C)C(CN2C(=O)COCC2=O)C1 (stereo unspecified),-15%,·,·,·,·,·,·
O=C(N/N=C\C=C\c1ccco1)C1COc2ccccc2O1 (stereo unspecified),0%,24µM*,-6%,?,16%,21µM*,?
Cc1ccsc1CNc1ncnc2ccc(-c3ccc4c(c3)OCO4)cc12,25%,·,·,·,·,·,·
O=C(Cc1ccccc1)Nc1sc2c(c1C(=O)Nc1ccc(Cl)cc1)CCOC2,55%,·,·,·,·,·,·
COc1ccc(/C=N\NC(=O)C2COc3ccccc3O2)cc1O (stereo unspecified),3%,13µM*,i,-1%,-1%,8.5µM*,12µM*
Cc1ccc(NC2c3ncccc3C(=O)N2c2ccccc2C)cc1C (stereo unspecified),1%,?,-2%,0%,2%,19µM*,?
N#Cc1c(NCc2ccccc2)ccnc1NCc1cccnc1,-9%,2%,-1%,?,1%,·,·
COc1ccc(Nc2cc(C)c3cc(NC(=O)COc4cccc(C)c4)ccc3n2)cc1,23%,·,6%,·,1%,·,·
O=S(=O)(Nc1cc(Br)cc2cccnc12)c1ccccc1,4%,·,·,·,·,·,·
CN1CCN(C(=S)C(=O)Nc2ccc(Br)cc2)CC1,-10%,12µM*,-4%,?,2%,7.6µM*,12µM*
Cc1ccc(C(=O)NCCn2cc(SCC(=O)Nc3cc(C)on3)c3ccccc32)cc1,-2%,1%,i,?,5%,·,·
COC(=O)c1nc(N2CCN(S(=O)(=O)c3ccc(C)cc3)CC2)c2ccccc2n1,2%,·,·,·,·,·,·
CN(Cc1ccco1)c1ncnc2ccc(-c3cccc(Cl)c3)cc12,·,3%,·,-4%,·,·,·
O=c1c2ccccc2[se]n1-c1ccccc1,-1%,4.8µM*,-2%,?,0%,·,·
SMILES,Pin1 inhibitor,Tb PFK inh-1,Tb PGK inh,BCR signal inh,ERG Ets-DNA blk,TbPFK ATP,Tb PFK inh-2
N#Cc1nc(Nc2cc(F)cc(F)c2)c2ncn(CCO)c2n1,14%,·,·,·,·,·,·
Cc1ccc(NC2=C(NC(=O)c3ccccc3)C(=O)c3ccccc3C2=O)cc1Cl,-4%,?,i,6%,7%,?,6.7µM*
CC(=O)Nc1ccc(Oc2cc(C#N)c(C#N)cc2N2CCCCCC2)cc1,15%,5%,7%,-5%,7%,·,·
CC1(C)CC(=O)C2=C(C1)NC(Nc1nc3ccccc3o1)=NC2c1ccccc1 (stereo unspecified),-1%,·,·,·,·,·,·
Cc1ccc(/C=C/C(=O)NCc2ccco2)o1,·,-27%,·,0%,·,·,·
COc1ccc(N2CCN(C(c3ccccc3)c3nnnn3C(C)C)CC2)cc1 (stereo unspecified),1%,·,·,·,·,·,·
COc1ccc(OC)c(NC(=O)c2c(N3CCCC3=O)c3cc(OC)ccc3n2C)c1,-1%,·,-10%,·,2%,·,·
Cc1ccc(NC(=O)c2ccc(Cl)c(N3C(=O)C=CC3=O)c2)cc1,27%,?,-4%,?,-5%,12µM*,?
O=C(O)c1cc(O)c2c(c1)[C@@H]([C@H]1c3cc(C(=O)O)cc(O)c3C(=O)c3c(O[C@@H]4O[C@H](CO)[C@@H](O)[C@H](O)[C@H]4O)cccc31)c1cccc(O[C@@H]3O[C@H](CO)[C@@H](O)[C@H](O)[C@H]3O)c1C2=O,2.5µM*,?,3.2µM*,?,-12%,·,·
N#CN1CCC(NC(=O)c2cccc(F)c2)CC1,-4%,·,·,·,·,·,·
CCCN1CNc2c(c(=O)[nH]c(=S)n2CCc2ccc(Cl)cc2Cl)C1,-3%,·,·,·,·,·,·
CCOC(=O)N1CCC(NC(=O)CCC(=O)N2CCOc3ccc(Cl)cc32)CC1,0%,?,i,2%,16%,?,-21%
CN(C)c1ccc(NC(=S)c2ccc3ccccc3n2)cc1,3%,?,-2%,?,-1%,9.5µM*,9.5µM*
O=C(N/N=C/C=C/c1ccc([N+](=O)[O-])cc1)C1COc2ccccc2O1 (stereo unspecified),-8%,12µM*,9%,0%,7%,13µM*,24µM*
CC(=O)N[C@@H](CC(=O)O)C(=O)O,?,-1%,i,3%,28µM*,·,·
COc1ccc(/C=C2/C(=O)NC(=O)N(Cc3ccco3)C2=O)cc1,·,?,·,2%,·,·,·
O=C(/C=C/c1ccccc1)OCC(=O)N1CCCC1,-1%,-7%,-4%,-16%,-4%,·,·
O=[S+]([O-])(c1c(F)cccc1F)N1CCN([S+](=O)([O-])c2c(F)c(F)c(F)c(F)c2F)CC1,1%,·,·,·,·,·,·
Cc1cc(C)nc(SCC(=O)Nc2ncc(Cc3cccc(Cl)c3)s2)n1,9%,-7%,1%,3%,2%,·,·

# High-throughput results from PubChem.
